Hits are enriched below; roughly 1.8% of the tested compounds scored in any of these assays.
ERAP1 HTS inh: ERAP1 (human) enzyme inhibition; Q9NZ08; recombinant ERAP1, Leu-AMC fluorescence, 60 min; inhibition, % at 10.7 µM; hit rate 0.15% among 340,000; AID 652197;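 active = mean replicate inhibition of at least 30%, or all replicates individually reaching that 30% level; inactive = mean below 30% and not every replicate reaching it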
DENV2 CPE rescue: DENV2-induced cell death inhibition. AID 651640. DENV2-infected cells, cytopathic effect rescue, plate reader. CPE inhibition, % at 9.99 µM. hit rate 1.7% among 350,000; in the data active = CPE inhibition above about 20%, passing the limit was not always enough; inconclusive = no clear call, values can overlap the other calls; tested in BHK-21 cells
PDI turbidity: inhibitors of human protein disulfide isomerase; P07237; PDI insulin aggregation turbidity, A650, 90 min; inhibition, % at 10 µM; hit rate 0.052% among 350,000; AID 588391;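 active = mean inhibition across replicates of 30% or more, whatever share of single replicates reach that level; inconclusive = mean inhibition below 30% while every single replicate reaches 30%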
MLL AF4-AF9 inh: MLL-AF4/AF9 protein interaction inhibition; AID 651704; inhibition, % at 10 µM; P42568; hit rate 0.47% among 350,000; AlphaScreen, biotin-AF4 peptide binding to FLAG-AF9;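 active = every replicate reaching a set inhibition limit, whatever the replicate mean, cut at about 25% in these data; inconclusive = mean inhibition reaches that limit but some replicates miss it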
Target sequence (P42568 whole entry, looked up): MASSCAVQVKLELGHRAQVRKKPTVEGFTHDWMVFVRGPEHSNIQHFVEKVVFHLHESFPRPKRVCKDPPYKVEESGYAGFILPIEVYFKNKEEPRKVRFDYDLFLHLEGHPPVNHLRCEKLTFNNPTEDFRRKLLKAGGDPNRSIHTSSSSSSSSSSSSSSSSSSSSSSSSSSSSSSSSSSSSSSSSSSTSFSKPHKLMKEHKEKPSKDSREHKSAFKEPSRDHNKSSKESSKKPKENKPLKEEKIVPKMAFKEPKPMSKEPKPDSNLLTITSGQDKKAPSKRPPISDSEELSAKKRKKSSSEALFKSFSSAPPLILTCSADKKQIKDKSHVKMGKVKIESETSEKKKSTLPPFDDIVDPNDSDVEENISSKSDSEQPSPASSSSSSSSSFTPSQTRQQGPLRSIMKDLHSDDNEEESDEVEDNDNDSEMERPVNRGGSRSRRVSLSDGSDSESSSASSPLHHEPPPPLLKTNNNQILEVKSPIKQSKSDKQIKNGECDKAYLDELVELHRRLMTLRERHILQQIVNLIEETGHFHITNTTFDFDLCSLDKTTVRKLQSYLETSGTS
ERp5 block: blocks human ERp5 reductase activity on insulin; Q15084; ERp5 insulin aggregation, absorbance 650 nm, 90 min; inhibition, % at 9.99 µM; hit rate 0.05% among 350,000;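 active = mean replicate inhibition above about 25%, with every replicate also reaching it, limit read from the data, passing the limit was not always enough; inconclusive = only one of those two criteria met; inactive = neither criterion met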
Large screens that a line does not name were inactive; ! = a repeat was not active.

N#C[C@H]1[C@H](c2ccc(C#CC3CCCCC3)cc2)[C@@H](CO)N1C(=O)Cc1ccccn1	DENV2 CPE rescue 87 (no result: PDI turbidity)
C[C@H](NC(=O)[C@@H]1[C@@H](CO)[C@@H]2Cn3c(ccc(-c4ccccc4)c3=O)[C@H]1N2C)c1ccccc1	none (no result: PDI turbidity)
COc1ccc(NC(=O)Nc2ccc3c(c2)CC(=O)N([C@H](C)CO)C[C@H](C)[C@@H](CN(C)S(=O)(=O)c2ccc(OC)cc2)O3)cc1	DENV2 CPE rescue 69.6 (no result: PDI turbidity)
CCCNC(=O)N(C)C[C@H]1Oc2ncc(-c3ccc(C(=O)N(C)C)cc3)cc2C(=O)N([C@H](C)CO)C[C@@H]1C	none (no result: PDI turbidity)
CC1(c2nnc(Cc3ccccc3)o2)CC(c2ccc(Br)cc2)=NO1 (configuration not stated)	none (no result: ERAP1 HTS inh, DENV2 CPE rescue, MLL AF4-AF9 inh, ERp5 block)
COc1ccc(CN(C)C[C@H]2Oc3ccc(NC(=O)Cn4cnnn4)cc3C(=O)N([C@@H](C)CO)C[C@@H]2C)cc1	DENV2 CPE rescue inconclusive (no result: PDI turbidity)
C[C@@H]1CN([C@H](C)CO)C(=O)c2cc(Br)cnc2O[C@@H]1CN(C)Cc1cccc(F)c1	none (no result: PDI turbidity)
CCC(=O)N1CCC2(CC1)CN(Cc1nccs1)[C@H](CO)c1c2c2ccc(OC)cc2n1C	none (no result: PDI turbidity)
CC(C)CC#Cc1ccc2c(c1)O[C@@H](CN(C)Cc1ccccn1)[C@@H](C)CN([C@@H](C)CO)S2(=O)=O	none (no result: PDI turbidity)
O=C(NCCC1CCCCN1S(=O)(=O)c1ccc(F)cc1)C(=O)NCc1ccccn1 (configuration not stated)	DENV2 CPE rescue inconclusive
CCN1C(=NCCc2c[nH]c3ccccc23)N[C@@H](c2ccccc2)[C@H](C(=O)OC)[C@H]1C	DENV2 CPE rescue 27
Cc1ccc(S(=O)(=O)Nc2ccc3c(c2)C(=O)N([C@@H](C)CO)C[C@@H](C)[C@@H](CN(C)CC2CCCCC2)OCCCC[C@@H](C)O3)cc1	none (no result: PDI turbidity)
C[C@@H]1CN([C@@H](C)CO)S(=O)(=O)c2ccc(C3=CCCC3)cc2O[C@H]1CN(C)C(=O)c1cccnc1	none (no result: PDI turbidity)
C[C@H]1CN([C@@H](C)CO)C(=O)Cc2cc(NC(=O)C3CC3)ccc2O[C@@H]1CN(C)C(=O)Nc1ccccc1	DENV2 CPE rescue inconclusive (no result: PDI turbidity)
C[C@H](CO)N1C[C@H](C)[C@@H](CN(C)C(=O)c2cccc(F)c2)Oc2cc(-c3ccncc3)ccc2S1(=O)=O	none (no result: PDI turbidity)
CC(C)(C)OC(=O)N1CCC[C@@H]1C(=O)N1CCC[C@@H]1C(=O)NCc1ccccc1Cl	DENV2 CPE rescue 34 (no result: PDI turbidity)
COc1ccc(S(=O)(=O)N(C)C[C@@H]2Oc3ccc(NC(=O)CCC(F)(F)F)cc3CC(=O)N([C@@H](C)CO)C[C@H]2C)cc1	DENV2 CPE rescue 25.4 (no result: PDI turbidity)
N#C[C@@H]1[C@@H](c2ccccc2-c2cccc(F)c2)[C@@H](CO)N1C(=O)C1CCC1	DENV2 CPE rescue 29 (no result: PDI turbidity)
O=C(C1CCCC1)N1CC(=O)N2[C@@H](CO)[C@H](c3ccc(Br)cc3)[C@@H]2C1	none (no result: PDI turbidity)
CCNC(=O)N(CC)C[C@H]1N[C@@](Cc2ccccc2)(C(=O)OC)[C@H]2C(=O)N(Cc3ccccc3)C(=O)[C@@H]12	DENV2 CPE rescue 37
COC(=O)CN1C(=O)[C@H]2[C@@H](/C=C/c3ccccc3)N3C(=O)CN(Cc4ccccc4)C(=O)[C@@]3(C)[C@H]2C1=O	DENV2 CPE rescue 50 (no result: ERAP1 HTS inh)
Cc1noc(C)c1S(=O)(=O)Nc1ccc2c(c1)C(=O)N([C@H](C)CO)C[C@H](C)[C@H](CN(C)Cc1ccc(C(=O)O)cc1)OCCCC[C@@H](C)O2	DENV2 CPE rescue 50 (no result: PDI turbidity)
N#C[C@H]1[C@H](c2ccccc2-c2ccccc2)[C@@H](CO)N1C(=O)Cc1cccnc1	DENV2 CPE rescue 35 (no result: PDI turbidity)
C[C@@H]1CN([C@H](C)CO)C(=O)c2cc(NC(=O)Cc3ccccc3)ccc2O[C@@H](C)CCCCO[C@H]1CN(C)C(=O)C1CCCCC1	DENV2 CPE rescue inconclusive (no result: PDI turbidity)
Cc1noc(C)c1NC(=O)Nc1ccc2c(c1)C(=O)N([C@@H](C)CO)C[C@@H](C)[C@@H](CN(C)C(=O)NC(C)C)OCCCC[C@@H](C)O2	none (no result: PDI turbidity)
CC(=O)c1cc2c(cc1NC(=O)c1cc(C)nn1-c1ccccc1)OCO2	MLL AF4-AF9 inh 34, ERp5 block inconclusive
Cc1ccc(S(=O)(=O)N2C3CCCCC3O[C@H]2CC(=O)c2cccs2)cc1 (some centres not stated)	DENV2 CPE rescue 48 (no result: PDI turbidity, MLL AF4-AF9 inh)
CN(Cc1ccccc1)C(=O)c1ccc(NC(=O)Cc2ccc(NC(=O)C3CCN(C(=O)C4CCC4)CC3)cc2)cc1	DENV2 CPE rescue 53
COc1ccc2ccccc2c1-c1c(OC)ccc2ccccc12	DENV2 CPE rescue 26 (no result: PDI turbidity)
O=C(OCc1ccccc1)N1CCC2CC1c1ccc(N3CCNCC3)cc12 (configuration not stated)	DENV2 CPE rescue 75
CN(C)c1ncnc2c1ncn2-c1ccccc1	none
COc1cccc2sc3cc(NCc4ccc(C)o4)ccc3c(=O)c12	DENV2 CPE rescue 56.3 (no result: MLL AF4-AF9 inh)
COCCNC(=O)CCC1CCN(Cc2ccc(-c3ccccc3)cc2)CC1	DENV2 CPE rescue 48.1
COC1CCN(Cc2c(C(=O)N3C[C@@H](C)O[C@@H](C)C3)nc3ccc(Cl)cn23)CC1	none
COCC(=O)N1[C@H](CO)[C@H](c2ccccc2-c2cccc(F)c2)[C@@H]1C#N	DENV2 CPE rescue 33 (no result: PDI turbidity)
C[C@H]1CN([C@@H](C)CO)C(=O)c2cc(NC(=O)CCC(F)(F)F)ccc2O[C@H]1CN(C)S(=O)(=O)c1ccc(Cl)cc1	DENV2 CPE rescue 73 (no result: PDI turbidity)
O=C(Nc1ccccc1)N1CCCCN2[C@H](C1)[C@@H](c1ccc(Br)cc1)[C@@H]2CO	none (no result: PDI turbidity)
COc1cccc(NC(=O)CN(C)C(=O)c2cccc(S(=O)(=O)N3c4ccccc4CC3C)c2)c1 (configuration not stated)	DENV2 CPE rescue 57.8
CO[C@H]1CN(C)C(=O)c2cc(NC(=O)Nc3ccccc3F)ccc2OC[C@@H](C)N(CC2CC2)C[C@@H]1C	none (no result: PDI turbidity)
CCCc1c(C(=O)N/N=C/c2ccoc2)nnn1-c1nonc1N	DENV2 CPE rescue 21
COc1ccc(NC(=O)C2CCN(S(=O)(=O)c3cccc4nonc34)CC2)cc1OC	MLL AF4-AF9 inh 26
Cc1ccccc1-c1ccccc1[C@H]1[C@@H](CO)N(C(=O)c2cccc(F)c2)[C@H]1C#N	none (no result: PDI turbidity)
CC(C)(CN1CCN(Cc2ccccc2)CC1)NS(=O)(=O)c1ccc(Cl)cc1	DENV2 CPE rescue 30
O=C(Nc1ccc(Cl)cc1)N1C[C@H]2[C@@H](c3ccccc31)[C@H](CO)N2C(=O)c1ccccn1	none (no result: PDI turbidity)
CO[C@H]1CN(C)C(=O)c2cc(NC(=O)C3CC3)ccc2OC[C@@H](C)N(C(C)=O)C[C@H]1C	none (no result: PDI turbidity)
C=CCNC(=S)N1CCC(C(=O)c2ccc(OC)cc2)CC1	none
C[C@H](CO)N1C[C@H](C)[C@@H](CN(C)Cc2ccc(C(=O)O)cc2)Oc2ccc(NC(=O)Nc3ccc4c(c3)OCO4)cc2CC1=O	none (no result: DENV2 CPE rescue, PDI turbidity)
COc1ccc(S(=O)(=O)N(C)C[C@@H]2Oc3ccc(NS(C)(=O)=O)cc3CC(=O)N([C@@H](C)CO)C[C@H]2C)cc1	DENV2 CPE rescue 47.8 (no result: PDI turbidity)
O=C(OCc1ccccc1)N1CCCC2CC1c1ccccc12 (configuration not stated)	DENV2 CPE rescue 44
O=C(C[C@H]1C[C@@H]2c3cc(NC(=O)CC4CC4)ccc3O[C@@H]2[C@H](CO)O1)NCc1ccc(-c2ccccc2)cc1	none (no result: PDI turbidity)
O=c1[nH]c(=O)c2[nH]c(=S)[nH]c2[nH]1	ERAP1 HTS inh 50
COc1cccc(NC(=O)CC2Oc3ccccc3NC2=O)c1 (configuration not stated)	none
